# Data reported in paper PMC7862700, “An all-to-all approach to the identification of sequence-specific readers for epigenetic DNA modifications on cytosine”.
# What was measured:
# Test in all cases: DAPPL (digital affinity profiling via proximity ligation, sequencing); 10 mM Tris-HCl pH 7.5, 50 mM NaCl, 1 mM DTT, 4% glycerol, room temperature, 30 min; GST-TFs on glutathione beads, 16-mer random dsDNA library, 0.1% formaldehyde crosslink after washing; high values mean tight binding
# Conditions in all cases: protein: recombinant; tags: N-terminal GST; dsDNA, one strand shown
# ELK1 = molecular target: T1, ELK1 (Homo sapiens, UniProt P19419 1-428)
# T1 sequence: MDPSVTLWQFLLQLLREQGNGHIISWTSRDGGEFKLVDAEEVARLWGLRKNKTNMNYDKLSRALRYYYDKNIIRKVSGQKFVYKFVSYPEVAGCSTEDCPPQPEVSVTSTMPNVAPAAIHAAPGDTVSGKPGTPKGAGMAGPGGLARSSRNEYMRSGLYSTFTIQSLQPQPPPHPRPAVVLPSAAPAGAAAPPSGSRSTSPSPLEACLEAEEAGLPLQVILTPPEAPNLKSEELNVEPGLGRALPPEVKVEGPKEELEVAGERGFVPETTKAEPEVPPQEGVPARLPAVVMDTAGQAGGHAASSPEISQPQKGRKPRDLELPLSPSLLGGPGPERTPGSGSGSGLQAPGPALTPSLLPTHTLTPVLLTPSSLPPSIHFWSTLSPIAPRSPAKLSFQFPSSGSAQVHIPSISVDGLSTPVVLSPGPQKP
# In short: (§1)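 Sequencing on an Illumina NextSeq500 followed washing, crosslinking with 0.1% formaldehyde, proximity ligation (BsaI/T4 ligase, 1 h, 37 °C) and PCR amplification of pools that had been incubated for 30 min at room temperature with 200 nmole of a random double-stranded 16-mer DNA library in Tris/NaCl/DTT/glycerol buffer. Each pool held DNA-barcoded human transcription factors, expressed in yeast as GST fusions and captured on glutathione beads, plus a tag-only sample. Binding signal is a hexamer's read frequency for a factor divided by its frequency in the tag-only sample.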
# GABPA = molecular target: T2, GABPA (Homo sapiens, UniProt Q06546 1-454)
# T2 sequence: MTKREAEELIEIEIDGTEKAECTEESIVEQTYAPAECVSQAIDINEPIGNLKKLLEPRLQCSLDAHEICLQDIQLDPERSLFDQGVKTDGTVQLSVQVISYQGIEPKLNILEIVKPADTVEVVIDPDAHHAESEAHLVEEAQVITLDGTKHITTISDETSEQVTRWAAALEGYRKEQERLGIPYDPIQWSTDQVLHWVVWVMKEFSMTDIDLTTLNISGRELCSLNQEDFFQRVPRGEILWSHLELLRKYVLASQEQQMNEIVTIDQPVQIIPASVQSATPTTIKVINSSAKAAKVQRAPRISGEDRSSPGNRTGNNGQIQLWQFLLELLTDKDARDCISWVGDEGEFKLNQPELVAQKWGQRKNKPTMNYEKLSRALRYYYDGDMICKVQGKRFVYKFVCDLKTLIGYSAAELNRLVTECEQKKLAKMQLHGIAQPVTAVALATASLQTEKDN
# In short: as §1
# ERG = molecular target: T3, ERG (Homo sapiens, UniProt P11308 1-479)
# T3 sequence: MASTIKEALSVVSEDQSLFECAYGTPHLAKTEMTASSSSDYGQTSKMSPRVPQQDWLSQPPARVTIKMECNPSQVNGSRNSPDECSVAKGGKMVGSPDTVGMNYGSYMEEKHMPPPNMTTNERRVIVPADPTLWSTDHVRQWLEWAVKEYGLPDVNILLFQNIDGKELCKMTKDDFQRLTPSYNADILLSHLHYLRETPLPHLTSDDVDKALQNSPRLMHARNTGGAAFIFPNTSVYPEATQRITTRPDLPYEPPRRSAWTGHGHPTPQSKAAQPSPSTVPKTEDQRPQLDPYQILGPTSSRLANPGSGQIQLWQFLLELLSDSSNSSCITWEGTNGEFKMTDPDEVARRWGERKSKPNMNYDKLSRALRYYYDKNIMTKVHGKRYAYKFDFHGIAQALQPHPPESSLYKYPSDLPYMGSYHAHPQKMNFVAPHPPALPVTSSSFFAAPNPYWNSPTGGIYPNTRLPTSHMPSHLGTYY
# In short: as §1
# ELF1 = ELF1 (Homo sapiens, UniProt P32519 1-619)
# Chain of ELF1 (P32519 whole entry): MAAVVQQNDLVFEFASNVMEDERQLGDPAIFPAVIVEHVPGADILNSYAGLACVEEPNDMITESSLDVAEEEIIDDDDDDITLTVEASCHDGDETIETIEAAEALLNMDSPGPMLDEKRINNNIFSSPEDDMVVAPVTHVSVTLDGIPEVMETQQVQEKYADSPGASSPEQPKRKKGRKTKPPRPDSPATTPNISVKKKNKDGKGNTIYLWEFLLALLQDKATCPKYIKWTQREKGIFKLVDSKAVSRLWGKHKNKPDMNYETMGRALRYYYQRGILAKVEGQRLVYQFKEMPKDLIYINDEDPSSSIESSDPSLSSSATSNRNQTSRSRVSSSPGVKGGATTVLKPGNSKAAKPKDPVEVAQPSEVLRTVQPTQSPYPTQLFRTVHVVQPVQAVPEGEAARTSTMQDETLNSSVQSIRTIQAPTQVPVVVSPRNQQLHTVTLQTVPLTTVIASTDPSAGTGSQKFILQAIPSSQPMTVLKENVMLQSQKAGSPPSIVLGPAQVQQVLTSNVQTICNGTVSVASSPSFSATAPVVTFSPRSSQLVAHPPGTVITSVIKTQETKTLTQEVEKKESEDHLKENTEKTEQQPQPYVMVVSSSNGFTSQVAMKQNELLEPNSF
# In short: as §1
# EHF = molecular target: T4, EHF (Homo sapiens, UniProt Q9NZC4 1-300)
# T4 sequence: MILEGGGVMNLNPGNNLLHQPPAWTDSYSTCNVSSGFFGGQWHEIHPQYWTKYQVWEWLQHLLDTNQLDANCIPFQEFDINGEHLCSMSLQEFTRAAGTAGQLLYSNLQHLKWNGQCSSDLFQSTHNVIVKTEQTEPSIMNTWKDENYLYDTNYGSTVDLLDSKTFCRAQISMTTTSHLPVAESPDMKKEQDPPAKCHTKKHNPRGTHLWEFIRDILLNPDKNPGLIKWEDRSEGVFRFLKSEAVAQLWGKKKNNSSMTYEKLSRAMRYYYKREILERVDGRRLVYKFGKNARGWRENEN
# In short: as §1
# SPIB = SPIB (Homo sapiens, UniProt Q01892 1-262)
# Chain of SPIB (Q01892 whole entry): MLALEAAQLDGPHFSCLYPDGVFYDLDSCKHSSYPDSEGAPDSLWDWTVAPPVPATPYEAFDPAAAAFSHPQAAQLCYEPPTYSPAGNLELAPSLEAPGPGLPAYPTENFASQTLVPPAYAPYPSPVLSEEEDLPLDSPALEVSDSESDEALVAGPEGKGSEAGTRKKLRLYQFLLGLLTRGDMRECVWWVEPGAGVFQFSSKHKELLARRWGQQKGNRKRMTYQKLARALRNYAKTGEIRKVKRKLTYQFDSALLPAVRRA
# In short: as §1
# FEV = molecular target: T5, FEV (Homo sapiens, UniProt Q99581 1-238)
# T5 sequence: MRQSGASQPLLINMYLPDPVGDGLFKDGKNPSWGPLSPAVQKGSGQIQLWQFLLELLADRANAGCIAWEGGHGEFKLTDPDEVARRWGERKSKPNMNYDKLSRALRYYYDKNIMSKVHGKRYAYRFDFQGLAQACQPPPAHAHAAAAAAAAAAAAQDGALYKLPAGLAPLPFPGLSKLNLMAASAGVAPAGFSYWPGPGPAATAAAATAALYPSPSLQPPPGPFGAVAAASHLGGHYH
# In short: as §1
# ETV5 = ETV5 (Homo sapiens, UniProt P41161 1-510)
# Chain of ETV5 (P41161 whole entry): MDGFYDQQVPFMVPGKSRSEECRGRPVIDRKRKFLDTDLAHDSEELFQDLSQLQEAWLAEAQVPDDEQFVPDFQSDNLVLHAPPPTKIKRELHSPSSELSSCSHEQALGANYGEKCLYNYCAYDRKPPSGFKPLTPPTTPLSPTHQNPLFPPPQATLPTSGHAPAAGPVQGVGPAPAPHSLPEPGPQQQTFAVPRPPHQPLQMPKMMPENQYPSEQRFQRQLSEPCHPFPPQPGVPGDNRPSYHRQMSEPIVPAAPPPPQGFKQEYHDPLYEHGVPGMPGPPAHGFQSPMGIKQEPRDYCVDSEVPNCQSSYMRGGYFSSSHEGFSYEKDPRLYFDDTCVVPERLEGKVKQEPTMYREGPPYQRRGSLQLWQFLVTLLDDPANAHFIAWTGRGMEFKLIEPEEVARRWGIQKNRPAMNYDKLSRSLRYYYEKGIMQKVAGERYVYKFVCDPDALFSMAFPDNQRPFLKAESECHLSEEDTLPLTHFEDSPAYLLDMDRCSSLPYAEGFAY
# In short: as §1
# ELF4 = ELF4 (Homo sapiens, UniProt Q99607 1-663)
# Chain of ELF4 (Q99607 whole entry): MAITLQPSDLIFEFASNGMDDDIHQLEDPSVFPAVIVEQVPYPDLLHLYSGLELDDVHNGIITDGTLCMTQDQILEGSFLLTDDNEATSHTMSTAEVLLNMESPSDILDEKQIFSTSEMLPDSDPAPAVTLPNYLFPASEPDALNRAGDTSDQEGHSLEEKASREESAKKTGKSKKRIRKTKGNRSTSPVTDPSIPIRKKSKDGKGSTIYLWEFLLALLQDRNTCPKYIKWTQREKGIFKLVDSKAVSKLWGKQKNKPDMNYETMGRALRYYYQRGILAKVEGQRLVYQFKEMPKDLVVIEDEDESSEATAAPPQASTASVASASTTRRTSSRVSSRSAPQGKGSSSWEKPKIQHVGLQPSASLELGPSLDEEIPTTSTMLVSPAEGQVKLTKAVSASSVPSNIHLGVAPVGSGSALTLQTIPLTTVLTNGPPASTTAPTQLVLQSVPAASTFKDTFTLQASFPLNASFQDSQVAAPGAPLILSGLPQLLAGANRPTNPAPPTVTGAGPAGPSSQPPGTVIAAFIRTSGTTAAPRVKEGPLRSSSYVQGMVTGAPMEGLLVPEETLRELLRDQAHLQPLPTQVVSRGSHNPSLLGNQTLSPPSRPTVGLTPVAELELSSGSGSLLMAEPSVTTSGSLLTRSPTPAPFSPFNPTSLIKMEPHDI
# In short: as §1
# ELK4 = molecular target: T6, ELK4 (Homo sapiens, UniProt P28324-2 1-405)
# T6 sequence: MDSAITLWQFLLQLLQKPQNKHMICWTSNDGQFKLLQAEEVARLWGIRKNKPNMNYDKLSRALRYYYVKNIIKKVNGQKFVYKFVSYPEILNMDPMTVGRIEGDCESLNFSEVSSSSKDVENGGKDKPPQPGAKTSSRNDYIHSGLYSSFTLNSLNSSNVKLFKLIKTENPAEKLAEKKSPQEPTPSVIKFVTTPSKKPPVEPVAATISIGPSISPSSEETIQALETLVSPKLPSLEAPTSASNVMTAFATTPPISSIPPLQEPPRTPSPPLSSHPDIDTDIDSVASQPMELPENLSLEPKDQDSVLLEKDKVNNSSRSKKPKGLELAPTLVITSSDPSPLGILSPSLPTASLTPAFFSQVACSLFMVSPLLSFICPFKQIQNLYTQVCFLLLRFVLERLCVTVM
# In short: as §1
# ELF3 = molecular target: T7, ELF3 (Homo sapiens, UniProt P78545 1-371)
# T7 sequence: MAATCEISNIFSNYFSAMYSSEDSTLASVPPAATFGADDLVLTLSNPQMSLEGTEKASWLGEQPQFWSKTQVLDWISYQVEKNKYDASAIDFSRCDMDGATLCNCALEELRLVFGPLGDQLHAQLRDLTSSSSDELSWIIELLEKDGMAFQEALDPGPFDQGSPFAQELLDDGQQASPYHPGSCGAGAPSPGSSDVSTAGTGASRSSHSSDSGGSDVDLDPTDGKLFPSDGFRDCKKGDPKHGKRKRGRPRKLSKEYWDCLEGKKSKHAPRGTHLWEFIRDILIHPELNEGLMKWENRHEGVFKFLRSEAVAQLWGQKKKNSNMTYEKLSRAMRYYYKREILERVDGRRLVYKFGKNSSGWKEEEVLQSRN
# In short: as §1
# ETV1 = ETV1 (Homo sapiens, UniProt P50549 1-477)
# Chain of ETV1 (P50549 whole entry): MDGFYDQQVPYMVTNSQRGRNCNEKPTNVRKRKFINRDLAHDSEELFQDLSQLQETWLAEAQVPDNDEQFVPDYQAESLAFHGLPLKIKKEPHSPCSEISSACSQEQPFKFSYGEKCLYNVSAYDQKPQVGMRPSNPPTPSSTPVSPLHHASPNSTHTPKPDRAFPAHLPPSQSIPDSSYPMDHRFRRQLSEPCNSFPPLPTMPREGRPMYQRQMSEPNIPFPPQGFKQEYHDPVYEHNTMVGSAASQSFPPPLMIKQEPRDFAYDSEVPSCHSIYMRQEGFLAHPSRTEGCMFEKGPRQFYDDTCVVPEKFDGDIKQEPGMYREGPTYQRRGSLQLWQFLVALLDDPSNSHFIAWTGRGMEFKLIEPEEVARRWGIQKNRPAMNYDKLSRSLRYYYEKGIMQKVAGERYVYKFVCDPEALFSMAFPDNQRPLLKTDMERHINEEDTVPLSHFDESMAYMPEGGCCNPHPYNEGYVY
# In short: as §1
# ERF = molecular target: T8, ERF (Homo sapiens, UniProt P50548 1-548)
# T8 sequence: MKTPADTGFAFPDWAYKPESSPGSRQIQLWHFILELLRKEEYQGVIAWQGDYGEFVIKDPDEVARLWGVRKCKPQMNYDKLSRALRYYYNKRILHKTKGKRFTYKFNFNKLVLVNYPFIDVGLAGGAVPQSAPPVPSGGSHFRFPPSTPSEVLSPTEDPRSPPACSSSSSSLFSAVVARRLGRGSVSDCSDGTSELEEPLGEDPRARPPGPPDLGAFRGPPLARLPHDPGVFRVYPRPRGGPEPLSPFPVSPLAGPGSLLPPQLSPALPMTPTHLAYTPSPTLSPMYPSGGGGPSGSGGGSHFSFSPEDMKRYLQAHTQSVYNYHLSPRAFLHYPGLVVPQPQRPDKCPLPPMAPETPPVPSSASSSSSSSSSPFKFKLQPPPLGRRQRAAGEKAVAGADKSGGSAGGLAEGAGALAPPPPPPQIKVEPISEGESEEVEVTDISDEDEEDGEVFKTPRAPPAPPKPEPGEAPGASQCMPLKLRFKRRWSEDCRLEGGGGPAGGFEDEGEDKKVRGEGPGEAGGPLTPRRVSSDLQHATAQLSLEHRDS
# In short: as §1
# ETV3L = molecular target: T9, ETV3L (Homo sapiens, UniProt Q6ZN32 1-361)
# T9 sequence: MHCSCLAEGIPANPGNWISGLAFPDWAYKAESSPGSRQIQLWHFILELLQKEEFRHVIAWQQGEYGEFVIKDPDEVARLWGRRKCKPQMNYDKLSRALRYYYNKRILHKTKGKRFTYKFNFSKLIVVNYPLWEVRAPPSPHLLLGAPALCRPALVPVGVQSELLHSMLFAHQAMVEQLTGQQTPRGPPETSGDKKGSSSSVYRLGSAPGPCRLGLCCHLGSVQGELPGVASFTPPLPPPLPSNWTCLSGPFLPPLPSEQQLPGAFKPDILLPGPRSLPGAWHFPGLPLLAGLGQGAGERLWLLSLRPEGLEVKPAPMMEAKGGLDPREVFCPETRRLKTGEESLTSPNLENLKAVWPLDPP
# In short: as §1
# ETS2 = molecular target: T10, ETS2 (Homo sapiens, UniProt P15036 1-469)
# T10 sequence: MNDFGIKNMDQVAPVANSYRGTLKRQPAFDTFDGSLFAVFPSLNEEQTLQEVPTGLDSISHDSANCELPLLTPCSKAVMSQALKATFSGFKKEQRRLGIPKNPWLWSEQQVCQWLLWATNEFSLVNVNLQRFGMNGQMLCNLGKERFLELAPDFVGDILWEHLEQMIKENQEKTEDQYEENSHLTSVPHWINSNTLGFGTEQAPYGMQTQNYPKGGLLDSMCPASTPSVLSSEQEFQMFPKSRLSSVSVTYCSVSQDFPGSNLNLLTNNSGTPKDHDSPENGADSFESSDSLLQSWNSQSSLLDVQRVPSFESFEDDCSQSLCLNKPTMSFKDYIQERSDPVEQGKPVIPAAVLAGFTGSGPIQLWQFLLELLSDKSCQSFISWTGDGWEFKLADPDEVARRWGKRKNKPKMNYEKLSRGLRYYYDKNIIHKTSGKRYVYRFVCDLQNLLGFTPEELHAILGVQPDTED
# In short: as §1
# SPDEF = molecular target: T11, SPDEF (Homo sapiens, UniProt O95238 1-335)
# T11 sequence: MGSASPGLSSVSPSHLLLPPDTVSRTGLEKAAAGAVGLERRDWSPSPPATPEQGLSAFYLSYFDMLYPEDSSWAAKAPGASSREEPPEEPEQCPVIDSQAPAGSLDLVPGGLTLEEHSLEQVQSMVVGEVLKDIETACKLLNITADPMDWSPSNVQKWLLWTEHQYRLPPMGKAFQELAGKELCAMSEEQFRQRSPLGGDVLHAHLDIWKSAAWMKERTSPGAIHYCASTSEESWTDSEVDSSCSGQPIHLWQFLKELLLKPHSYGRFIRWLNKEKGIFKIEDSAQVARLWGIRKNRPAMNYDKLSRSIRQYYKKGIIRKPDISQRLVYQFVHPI
# In short: as §1
# ETV3 = molecular target: T12, ETV3 (Homo sapiens, UniProt P41162-2 1-143)
# T12 sequence: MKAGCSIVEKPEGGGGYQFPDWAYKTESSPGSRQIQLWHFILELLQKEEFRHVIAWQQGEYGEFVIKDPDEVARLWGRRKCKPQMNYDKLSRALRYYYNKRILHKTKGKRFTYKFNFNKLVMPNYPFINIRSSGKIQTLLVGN
# In short: as §1
# ETV6 = ETV6 (Homo sapiens, UniProt P41212 1-452)
# Chain of ETV6 (P41212 whole entry): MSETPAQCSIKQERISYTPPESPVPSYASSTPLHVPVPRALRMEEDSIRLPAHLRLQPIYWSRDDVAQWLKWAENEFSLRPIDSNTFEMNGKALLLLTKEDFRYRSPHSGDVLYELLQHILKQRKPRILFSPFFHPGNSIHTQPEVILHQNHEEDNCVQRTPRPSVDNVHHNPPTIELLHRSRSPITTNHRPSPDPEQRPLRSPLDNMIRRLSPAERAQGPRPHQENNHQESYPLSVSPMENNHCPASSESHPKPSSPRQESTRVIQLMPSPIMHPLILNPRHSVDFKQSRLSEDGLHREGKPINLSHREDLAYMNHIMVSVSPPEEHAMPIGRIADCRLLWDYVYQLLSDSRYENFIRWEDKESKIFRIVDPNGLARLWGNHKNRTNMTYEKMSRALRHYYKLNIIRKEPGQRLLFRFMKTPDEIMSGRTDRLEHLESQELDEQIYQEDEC
# In short: as §1
sequence,measurement,setting,value
CACCGG,binding signal,ELK1,"1.16 fold enrichment (6-mer frequency, TF over GST control)"
same,binding signal,GABPA,"1.04 fold enrichment (6-mer frequency, TF over GST control)"
same,binding signal,ERG,"1.27 fold enrichment (6-mer frequency, TF over GST control)"
same,binding signal,ELF1,"1.09 fold enrichment (6-mer frequency, TF over GST control)"
same,binding signal,EHF,"1.13 fold enrichment (6-mer frequency, TF over GST control)"
same,binding signal,SPIB,"1.16 fold enrichment (6-mer frequency, TF over GST control)"
same,binding signal,FEV,"1.75 fold enrichment (6-mer frequency, TF over GST control)"
same,binding signal,ETV5,"1.21 fold enrichment (6-mer frequency, TF over GST control)"
same,binding signal,ELF4,"1.16 fold enrichment (6-mer frequency, TF over GST control)"
same,binding signal,ELK4,"1.05 fold enrichment (6-mer frequency, TF over GST control)"
same,binding signal,ELF3,"1.17 fold enrichment (6-mer frequency, TF over GST control)"
same,binding signal,ETV1,"1.21 fold enrichment (6-mer frequency, TF over GST control)"
same,binding signal,ERF,"1.08 fold enrichment (6-mer frequency, TF over GST control)"
same,binding signal,ETV3L,"1.14 fold enrichment (6-mer frequency, TF over GST control)"
same,binding signal,ETS2,"1.17 fold enrichment (6-mer frequency, TF over GST control)"
same,binding signal,SPDEF,"1.08 fold enrichment (6-mer frequency, TF over GST control)"
same,binding signal,ETV3,"1.14 fold enrichment (6-mer frequency, TF over GST control)"
same,binding signal,ETV6,"1.09 fold enrichment (6-mer frequency, TF over GST control)"
